Bioassay records from PubChem BioAssay.
The list is not random: actives were taken first. Their share in the collection is about 4.1%.
hgDAF12 agonist = hgDAF-12 agonism, primary luciferase screen; HEK293 GAL4-hgDAF12 UAS-luciferase reporter, agonist luminescence; normalized to butyrate control; 370,000 tested, 1.8% active; activation, % at 6.8 µM; AID 687014;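 active means activation above a cutoff set at the mean of all screened compounds plus 3 SD, cut at about 10% in these data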;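 further: 0% = DMSO wells and 100% = sodium butyrate wells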
PolyA inhibitor = inhibitors of polyadenylation in S. cerevisiae; AID 1875; S. cerevisiae SKY197-pL101 polyadenylation reporter, beta-gal luminescence; efflux-impaired pdr1/pdr3 knockout yeast; score 100 = 6 SD above DMSO; activity score, % at 12 µM; 300,000 tested, 0.02% active;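 active means lowest replicate activity score at least 50, where 100 means six control SD above control mean; inconclusive means lowest score under 50 but half or more replicates reach 50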;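 further: yeast exposed to compound for 9 h at 30 °C; higher score means more reporter readthrough which indicates perturbed polyadenylation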
DAX1 inh-1 = inhibits human nuclear receptor DAX1; P51843; AID 504766; inhibition, % at 6.75 µM; HEK293 Gal4-DAX1 luciferase reporter, luminescence; 340,000 tested, 0.99% active;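 active means inhibition above the mean over all tested compounds plus 3 SD, cut at about 4.2% in these data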;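 further: 0% = DAX1-transfected cells with DMSO and 100% = empty-vector control cells with DMSO; inhibition shows as a rise in luminescence from relieved DAX1 repression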
Target sequence (P51843 207-470 limits assumed): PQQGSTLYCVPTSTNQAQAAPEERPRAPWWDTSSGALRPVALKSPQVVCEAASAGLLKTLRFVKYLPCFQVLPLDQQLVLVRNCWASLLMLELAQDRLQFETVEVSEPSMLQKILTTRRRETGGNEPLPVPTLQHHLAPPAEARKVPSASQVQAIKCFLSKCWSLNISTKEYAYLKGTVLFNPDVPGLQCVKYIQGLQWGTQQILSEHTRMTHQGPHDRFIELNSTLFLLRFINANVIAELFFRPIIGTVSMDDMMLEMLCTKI
DAX1 inh-2 = blocks DAX1 repression of SF-1 activated StAR promoter | 370,000 tested, 1.1% active | inhibition, % at 6.8 µM | AID 652010 | HEK293T StAR-luciferase reporter, SF-1/DAX-1 repression relief;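 active means inhibition above the mean over all tested compounds plus 3 SD, cut at about 3.6% in these data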;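 further: 0% = DAX-1 cells with DMSO and 100% = cells lacking DAX-1 with DMSO; higher inhibition means more luminescence from relief of DAX-1 repression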
hcDAF-12 act = activates DAF-12 receptor from parasite H. contortus. AID 652067. 370,000 tested, 1.4% active. HEK293 hcDAF-12 lit1-tk-luc reporter, luminescence; 0% DMSO, 100% Δ7-dafachronic acid. activation, % at 6.8 µM;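 active means activation above the mean of all tested compounds plus 3 SD, cut at about 5.5% in these data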;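 further: 100% = response to 3 µM Δ7-dafachronic acid high control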
ssDAF12 agonist = activators of S. stercoralis DAF-12 nuclear receptor. HEK293 ssDAF-12/GRIP1 lit1-tk-luc reporter, luminescence; % of 3 µM dafachronic acid response. activation, % at 6.8 µM. 370,000 tested, 1% active. AID 652126;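 active means activation above the mean over all tested compounds plus 3 SD, cut at about 0.9% in these data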;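 further: 0% = DMSO-only wells and 100% = 3 µM delta7-dafachronic acid wells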
* = called active by the depositor; ? = inconclusive; nt = no result given.

SMILES | hgDAF12 agonist | PolyA inhibitor | DAX1 inh-1 | DAX1 inh-2 | hcDAF-12 act | ssDAF12 agonist
COc1ccc(NC(=O)C(c2cc3ccccc3o2)n2c(=O)c(-c3cc4ccccc4[nH]3)nc3ccccc32)cc1 (stereo not drawn) | 3.2 | nt | nt | 0.4 | 5.8* | 1.3*
Cc1cc(Cl)c2oc(C(=O)N(C)Cc3ccon3)c(C)c2c1 | 12.7* | 4.3 | 1.2 | 1.5 | 1.6 | -0.1
CCOC(=O)[C@@]12CCC3=C1N(CCC3)C(=O)[C@H](CC(=O)NCc1ccc(OC)c(OC)c1)C2 | 1.3 | nt | nt | 0.1 | -2.7 | -0.5
Cc1[nH]c2ccccc2c1-c1csc(N)n1 | 2.1 | -3.4 | -1.1 | -0.5 | 1.0 | -0.6
COc1cccc(N(C)C(=O)[C@@H](C2CC2)[C@@H](O)c2ccc(Cl)cc2)c1 | 0.5 | nt | nt | -0.5 | 1.2 | -1.0
CC(=O)Nc1ccc(NS(=O)(=O)c2ccc3ccccc3c2)cc1 | 1.4 | 14.8 | 0.8 | 0.1 | -2.4 | -1.5
Cc1ccc(OCC(=O)NC2=NCCS2)cc1 | 2.0 | 2.5 | 4.7* | 0.1 | -0.7 | -0.8
CCCCNS(=O)(=O)CC1NCCc2ccccc21 (stereo not drawn) | 1.7 | nt | nt | -2.2 | 0.2 | -0.7
O=C1c2ccccc2C(=O)N1CCc1ccccc1 | 7.2 | -3.9 | 3.5 | 0.3 | 6.2* | 0.9*
O=C(N/N=C/c1ccc(OC(=O)c2ccccc2Br)cc1)c1ccccn1 | 10.1 | -6.2 | 0.5 | 5.8* | 5.2 | -0.3
O=C(NCc1ccc(F)cc1)c1cc2c(s1)CCCC2 | 4.1 | 2.8 | 7.0* | -0.6 | -2.6 | -1.1
COc1ccc(C(=O)Nc2nnc(SCC(=O)NC3CC3)s2)cc1 | 10.8* | -8.0 | 1.5 | 1.5 | 0.4 | -0.1
O=C(N/N=C/c1ccc(F)cc1)c1ccccc1 | 12.8* | 0.4 | 5.2* | 2.8 | 2.7 | 0.1
Cc1ccc2c(c1)CC(C)N2S(=O)(=O)c1nnc(NC(=O)CC(C)C)s1 (stereo not drawn) | 0.1 | -6.6 | 0.4 | 1.1 | -0.7 | -1.6
N#CC1c2ccccc2C=CN1C(=O)N(c1ccccc1)c1ccccc1 (stereo not drawn) | -2.0 | nt | -0.5 | -2.3 | 1.9 | -1.1
CCc1ccc(NC(=O)c2cc(C)no2)cc1 | 5.0 | 7.8 | 4.4* | 0.5 | 0.7 | -0.8
CN(CCc1ccccc1)C(c1ccnc2ccccc12)c1nnnn1-c1ccc2c(c1)OCCO2 (stereo not drawn) | -3.4 | nt | nt | -2.4 | -2.3 | -1.5
Fc1ccccc1Cn1ccc2ccc(-c3ccc4ccn(Cc5ccccc5F)c4c3)cc21 | 3.4 | nt | nt | -1.1 | -1.9 | -1.1
O=C(Cc1ccccc1)Nc1ccc2[nH]ncc2c1 | 3.2 | -6.9 | 1.8 | -0.1 | -1.7 | -1.5
CCOc1ccccc1C(=O)NN1C(=O)C2CCCCC2C1=O (stereo not drawn) | 5.0 | 10.8 | -1.1 | -0.5 | 5.4 | 0.1
CCNc1nc(N)c([N+](=O)[O-])c(Nc2cccc(Cl)c2)n1 | 3.3 | nt | nt | nt | -1.6 | -1.6
NC1=NC(=O)/C(=C/C=C/c2cccs2)S1 | 5.2 | 14.3 | 4.8* | 0.3 | 1.4 | -0.5
COc1ccc(CC2(CO)CCN(Cc3cnn(C)c3C)CC2)cc1 | 1.4 | 13.5 | 4.9* | -0.6 | -1.1 | -2.0
CCC[C@H]1[C@@H](N(C)CC2CCCCC2)CC[C@@]23CCCN2C(=O)CCC[C@@H]13 | -1.6 | nt | nt | nt | -0.3 | -1.1
CCOC(=O)c1c(C)nc2sc3c(=O)n(-c4ccc(C(C)=O)cc4)nnc3c2c1-c1ccc(OC)cc1 | 1.0 | 22.9 | 0.4 | -0.6 | 7.0* | -1.6
SMILES | hgDAF12 agonist | PolyA inhibitor | DAX1 inh-1 | DAX1 inh-2 | hcDAF-12 act | ssDAF12 agonist
COc1cccc(N2CCN(CC(=O)NCc3c(F)cccc3F)CC2)c1 | -2.2 | nt | nt | -0.5 | -0.6 | -1.1
O=C(/C=C/Nc1ccccc1)c1ccccc1 | 11.1* | 3.0 | 2.5 | 3.8* | 6.5* | 0.7
CCN1C(=O)/C(=C/C=C2/CCCN2C)OC1=S | 13.1* | 1.8 | 0.1 | 0.5 | 0.8 | -0.6
CC(C)NC(=O)N[C@H]1C[C@@H]2O[C@@H](CO)CC[C@@H]2O[C@@H]1CCc1ccc(-c2ccccc2F)cc1 | -2.4 | nt | nt | 0.2 | -1.8 | -0.5
COc1ccc(N=C2C(=Nc3ccc(OC)cc3)N(c3ccc(OC)cc3)C(=S)N2C(=O)c2ccc(OC)cc2)cc1 | 3.4 | 15.6 | 0.6 | 1.1 | 1.7 | -1.5
CCOC(=O)CSc1nc2cc(C)ccc2cc1C#N | 10.9* | -4.0 | 2.4 | 2.6 | 1.7 | -0.2
COC(=O)CN1C(=O)C(O)(CC(=O)c2ccc(C)cc2)c2cc(Br)ccc21 (stereo not drawn) | 4.7 | -19.5 | 4.5* | -0.8 | -0.6 | -0.9
